From PubChem BioAssay (NCATS)
Inconclusive results are not listed. Activity calls are given as the source filed them. The call rests on the fitted dose curve; in most records, active means well fitted curve in the direction sought with a large enough effect; inconclusive means small, poorly fitted or top-dose-only effect, or another doubt; inactive means no such curve, though single readings can be large; an effect the other way counts as inactive or inconclusive.

Key:
[1] = biological target: Rap guanine nucleotide exchange factor 3 (Homo sapiens) (UniProt O95398); assay: Confirmatory qHTS for antagonist of cAMP-regulated guanine nucleotide exchange factor 3 (EPAC1) (AID 1645880); further: nearly all actives have a fitted effect of over 55% in size; further: potency means the concentration at half of the fitted maximal effect
Method in brief: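 Nucleotide exchange uses 100 nM EPAC1, 250 nM RAP1B-BODIPY-GDP and 50 uM GDP, with compounds in a concentration-titration series. After 5 min at room temperature, fluorescence (480 nm ex/540 nm em) is read every 5 min for 30 min. Data are normalized to control ATA and DMSO.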

[2] = biological target: Rap guanine nucleotide exchange factor 3 (Homo sapiens) (UniProt O95398); assay: Confirmatory qHTS for agonist of cAMP-regulated guanine nucleotide exchange factor 3 (EPAC1) (AID 1645881); further: nearly all actives have a fitted effect of over 75% in size; further: potency means the concentration at half of the fitted maximal effect;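 on activation: EPAC1 catalysed release of BODIPY-GDP from Rap1B seen as fluorescence loss; 100% = effect of cAMP agonist control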
[3] = biological target: Rap guanine nucleotide exchange factor 4 (Homo sapiens) (UniProt Q8WZA2); assay: Confirmatory qHTS for agonist of cAMP-regulated guanine nucleotide exchange factor 4 (EPAC2) (AID 1645884);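 further: nucleotide exchange releases bodipy-GDP from Rap1 and this lowers its fluorescence; nearly all actives have a fitted effect of over 65% in size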; further: potency means the concentration at half of the fitted maximal effect; on activation: on the % scale 0 is the no-effect control and ±100 the full control effect
[4] = biological target: Rap guanine nucleotide exchange factor 4 (Homo sapiens) (UniProt Q8WZA2); assay: Confirmatory qHTS for antagonist of cAMP-regulated guanine nucleotide exchange factor 4 (EPAC2) (AID 1645885); further: nearly all actives have a fitted effect of over 25% in size; further: potency means the concentration at half of the fitted maximal effect; on activity change, negative = inhibition: on the % scale 0 is the no-effect control and ±100 the full control effect
[5] = biological target: Rap guanine nucleotide exchange factor 3 (Homo sapiens) (UniProt O95398); assay: Counterscreen qHTS for antagonist of cAMP-regulated guanine nucleotide exchange factor 3 (EPAC1) (AID 1645888);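 further: fluorescence loss as bound BODIPY-GDP is released from Rap1B; % of control where 0% means no effect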
Method in brief: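 Rap1B-BODIPY-GDP 250 nM + GDP 50 uM; cpds 7-pt, final 9.74 nM–152 uM (activator mode) or from 7.32 nM upwards (inhibitor mode); RT; FI 480/540 nm at 5 and 30 min, then ± cAMP, reread.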

[6] = biological target: N-terminal Xaa-Pro-Lys N-methyltransferase 1 (Homo sapiens) (UniProt Q9BV86); assay: Confirmatory qHTS for Inhibitors of N-terminal methyltransferase 1 (NTMT1): MTaseGlo Assay (AID 1645874);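 further: luminescence from SAH made as NTMT1 methylates SPKRIA peptide using SAM; series mostly up to about 100 µM; 0% = DMSO control and -100% = no-enzyme control; nearly all actives have a fitted effect of over 65% in size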
Method in brief: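 Compounds are incubated with 125 nM NTMT1 and 100 uM SAM for 15 min before the SPKRIA peptide (1 uM) starts a 30 min room-temperature methylation. SAH is measured by coupled luciferase luminescence and curves fitted to a Hill equation.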

Sequence of Rap guanine nucleotide exchange factor 4 (Homo sapiens) (Q8WZA2 whole entry, looked up): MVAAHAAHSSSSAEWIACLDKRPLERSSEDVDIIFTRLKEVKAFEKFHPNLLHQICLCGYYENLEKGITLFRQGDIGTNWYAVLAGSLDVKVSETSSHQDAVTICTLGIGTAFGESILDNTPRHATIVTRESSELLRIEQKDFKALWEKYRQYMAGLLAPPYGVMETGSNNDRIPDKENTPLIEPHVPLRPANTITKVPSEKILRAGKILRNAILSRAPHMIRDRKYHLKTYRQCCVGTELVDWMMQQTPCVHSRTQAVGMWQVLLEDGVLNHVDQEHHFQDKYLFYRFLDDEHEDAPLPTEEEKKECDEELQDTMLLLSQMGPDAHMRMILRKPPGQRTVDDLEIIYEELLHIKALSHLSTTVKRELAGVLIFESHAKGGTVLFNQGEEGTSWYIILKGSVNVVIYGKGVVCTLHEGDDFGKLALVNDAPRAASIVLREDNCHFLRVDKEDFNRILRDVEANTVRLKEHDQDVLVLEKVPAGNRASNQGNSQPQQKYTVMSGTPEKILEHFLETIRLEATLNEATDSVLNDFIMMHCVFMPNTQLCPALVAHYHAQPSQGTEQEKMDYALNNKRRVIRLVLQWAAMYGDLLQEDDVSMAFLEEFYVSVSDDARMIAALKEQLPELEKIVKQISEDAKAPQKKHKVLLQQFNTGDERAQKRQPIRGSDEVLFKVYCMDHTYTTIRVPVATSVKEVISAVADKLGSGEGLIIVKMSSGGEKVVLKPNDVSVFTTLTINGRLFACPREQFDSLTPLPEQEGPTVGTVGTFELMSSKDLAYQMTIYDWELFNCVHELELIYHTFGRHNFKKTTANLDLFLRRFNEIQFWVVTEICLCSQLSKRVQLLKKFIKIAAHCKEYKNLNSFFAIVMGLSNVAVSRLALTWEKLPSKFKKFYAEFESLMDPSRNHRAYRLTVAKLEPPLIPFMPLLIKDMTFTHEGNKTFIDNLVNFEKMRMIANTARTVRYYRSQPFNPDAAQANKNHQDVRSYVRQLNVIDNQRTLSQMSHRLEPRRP
Sequence of Rap guanine nucleotide exchange factor 3 (Homo sapiens) (O95398 whole entry, looked up): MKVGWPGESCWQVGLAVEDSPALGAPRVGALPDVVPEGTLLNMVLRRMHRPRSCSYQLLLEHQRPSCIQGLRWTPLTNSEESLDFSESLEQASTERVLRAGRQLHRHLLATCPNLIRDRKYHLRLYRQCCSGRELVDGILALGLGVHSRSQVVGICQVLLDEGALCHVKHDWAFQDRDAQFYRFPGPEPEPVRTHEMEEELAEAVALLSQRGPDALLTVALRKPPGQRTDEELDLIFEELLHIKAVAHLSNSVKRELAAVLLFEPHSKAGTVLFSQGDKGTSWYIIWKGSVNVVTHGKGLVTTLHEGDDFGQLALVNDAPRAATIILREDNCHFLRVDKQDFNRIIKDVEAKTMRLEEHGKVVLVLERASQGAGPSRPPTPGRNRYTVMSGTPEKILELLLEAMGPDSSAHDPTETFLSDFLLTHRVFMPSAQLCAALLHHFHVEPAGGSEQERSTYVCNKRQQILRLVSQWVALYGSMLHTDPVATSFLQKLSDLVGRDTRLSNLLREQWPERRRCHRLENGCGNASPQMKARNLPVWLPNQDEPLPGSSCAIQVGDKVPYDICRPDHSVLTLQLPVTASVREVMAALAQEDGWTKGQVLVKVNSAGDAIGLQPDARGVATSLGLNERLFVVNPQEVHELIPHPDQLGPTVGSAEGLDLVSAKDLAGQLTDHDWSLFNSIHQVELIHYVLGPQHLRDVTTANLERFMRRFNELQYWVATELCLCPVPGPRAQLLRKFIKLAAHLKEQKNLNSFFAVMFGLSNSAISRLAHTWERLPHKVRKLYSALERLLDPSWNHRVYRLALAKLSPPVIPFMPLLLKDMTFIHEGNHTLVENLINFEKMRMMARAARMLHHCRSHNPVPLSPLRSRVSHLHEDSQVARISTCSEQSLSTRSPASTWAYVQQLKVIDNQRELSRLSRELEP
Sequence of N-terminal Xaa-Pro-Lys N-methyltransferase 1 (Homo sapiens) (Q9BV86 whole entry, looked up): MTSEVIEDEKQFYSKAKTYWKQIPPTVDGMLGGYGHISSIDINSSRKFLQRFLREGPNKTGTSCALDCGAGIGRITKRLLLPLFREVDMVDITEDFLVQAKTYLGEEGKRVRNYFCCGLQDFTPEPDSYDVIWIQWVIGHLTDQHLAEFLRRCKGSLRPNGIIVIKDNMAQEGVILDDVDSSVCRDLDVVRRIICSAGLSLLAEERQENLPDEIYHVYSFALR

CCOC(=O)[C@]12Cc3ccccc3[C@H]1N(C1CCCCC1)C(=O)c1cc(OC)ccc12
inactive: Potency [1] | Potency [2] | Potency [3] | Potency [4] | outcome [5]

COc1ccc(C(SCC(NC(=O)OCc2ccccc2)C(=O)O)c2ccc(OC)cc2)cc1 (stereo not given)
inactive: Potency [1] | Potency [2] | Potency [3] | Potency [4] | outcome [5]

CCOc1ccc(CN(CCc2ccc3c(c2)OCO3)Cc2cccc(Br)c2)cc1
inactive: outcome [6]

CCOC(=O)c1cc(CC)sc1/N=C/c1c(O)[nH]c(=S)[nH]c1=O
inactive: Potency [1] | Potency [4] | outcome [5]
active: Potency [2] 100 µM | Potency [3] 100 µM

COCCCn1c(N)c(C(=O)NCCC(C)C)c2nc3ccccc3nc21
inactive: Potency [2] | activation [3] 8.34% [at 17.1 µM, percent relative to cAMP agonist control] | activity change, negative = inhibition [4] -14.1% [at 12.7 µM] | activity change, negative = inhibition [5] 2.52% [at 30.8 µM]
active: Potency [1] 56.2 µM

CCN1C(=O)C(=C/C=C/c2ccco2)C(=O)N(CC)C1=S
inactive: Potency [1] | Potency [2] | Potency [3] | Potency [4] | outcome [5]

CCOC(=O)[C@]12Cc3cc(Cl)ccc3[C@H]1N(C1CCCCC1)C(=O)c1ccccc12
inactive: Potency [1] | Potency [2] | Potency [3] | Potency [4] | outcome [5]

CCOC(=O)[C@]12Cc3cc(C)ccc3[C@H]1N(C1CCCCC1)C(=O)c1ccccc12
inactive: Potency [1] | Potency [2] | activation [3] 4.83% [at 17.1 µM, percent relative to cAMP agonist control] | activity change, negative = inhibition [4] -27.9% [at 12.7 µM]

Cc1c(NS(=O)(=O)c2ccccc2)ccc([N+](=O)[O-])c1Cl
inactive: Potency [1] | Potency [2] | Potency [3] | Potency [4] | outcome [5]

CC(Cc1ccc(O)cc1)NCC(O)c1ccc(O)c(O)c1 (stereo not given)
inactive: Potency [2] | activation [3] -2.87% [at 17.1 µM, percent relative to cAMP agonist control] | activity change, negative = inhibition [4] -0.704% [at 12.7 µM] | activity change, negative = inhibition [5] 6.78% [at 30.8 µM]
active: Potency [1] 22.4 µM

CCCCn1c(NS(=O)(=O)c2ccc(C)cc2)c(C(=O)OCC)c2nc3ccccc3nc21
active: Potency [1] 75.7 µM | Potency [4] 23.9 µM
inactive: Potency [2] | Potency [3] | outcome [5]

COc1cccc(-n2c(/C=C/c3ccc(O)c(O)c3)nc3ccccc3c2=O)c1
active: Potency [1] 31.6 µM
inactive: Potency [2] | activation [3] 9.04% [at 17.1 µM, percent relative to cAMP agonist control] | activity change, negative = inhibition [4] -22.6% [at 12.7 µM] | activity change, negative = inhibition [5] 2.65% [at 30.8 µM]

O=C1NCN(c2ccccc2)C12CCN(C(c1cc3ccccc3o1)c1nnnn1C1CCCC1)CC2 (stereo not given)
inactive: Potency [1] | Potency [2] | activation [3] 13.1% [at 17.1 µM, percent relative to cAMP agonist control] | activity change, negative = inhibition [4] -12.5% [at 12.7 µM] | activity change, negative = inhibition [5] -0.487% [at 30.8 µM]
